Bioassay records: PubChem BioAssay, The Scripps Research Institute Molecular Screening Center
Most compounds without a hit are left out; they make up all but 3.5% or so of the library.
MITF primary: MITF inhibitors, primary screen, biochemical, AlphaScreen, human; Microphthalmia-associated transcription factor (Homo sapiens), O75030; inhibition, % at 2.6 µM; 650,000 tested, 0.91% active; AlphaScreen MITF homodimerization, bead proximity signal; in the data active = inhibition above about 50%;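 also: 0% = vehicle wells with protein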
TEAD-YAP block: TEAD-YAP interaction inhibition, primary screen, TEAD-YAP interaction inhibitor project, luminescence, HEK-TIYL cells | TEAD-Gal4/YAP UAS-luciferase luminescence | 640,000 tested, 1.4% active | inhibition, % at 9.12 µM | AID 1259422, 2018; in the data active = inhibition above about 32%;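 also: 0% = median of test compound wells and 100% = reference inhibitor wells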
FBW7 act: FBW7 E3 ligase activators, primary screen, biochemical, AlphaScreen, human. F-box/WD repeat-containing protein 7 (Homo sapiens), Q969H0. 650,000 tested, 0.13% active. AlphaScreen FBW7–phospho-cyclin E peptide binding, activator screen. normalized activity (activation), % at 26.1 µM; in the data active = normalized activity above about 1.9%;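 also: purified mutant Fbw7 with reduced substrate affinity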
GPR151 activ: activators of human GPR151, primary screen, cell-based, PathHunter beta-arrestin, luminescence; AID 1508602, 2020; activation, % at 11.2 µM; 650,000 tested, 1% active; PathHunter beta-arrestin GPR151 cells; G-protein coupled receptor 151 (Homo sapiens), Q8TDV0; in the data active = activation above about 4.9%;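 also: 0% = median of compound wells and 100% = cells with positive control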
GPR151 confirm: GPR151 activators, triplicate retest, confirmation, cell-based, PathHunter beta-arrestin, luminescence; 6,700 tested, under 10 active; activation, % at 11.2 µM; shares compounds with GPR151 activ; AID 1508609, 2020; GPR151 PathHunter beta-arrestin cells, 90 min; % of EA-reagent control over plate median;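 active = mean percent activation across replicates above the confirmation screen cutoff of 4.91%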
GPR119 counter: GPR119 activators in beta-arrestin cells, counter-screen for GPR151 activator project, cell-based, PathHunter beta-arrestin, luminescence, triplicate | shares compounds with GPR151 activ | 90 min; 0 = compound-well median, 100 = enzyme-acceptor control | activation, % at 11.2 µM | 6,700 tested, 0.3% active | AID 1508611, 2020;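 active = mean percent activation in the counterscreen above 29.09%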;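 also: counterscreen on off-target GPR119 to flag nonselective hits from the GPR151 activator screen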
Target sequence (Q8TDV5 whole entry, looked up): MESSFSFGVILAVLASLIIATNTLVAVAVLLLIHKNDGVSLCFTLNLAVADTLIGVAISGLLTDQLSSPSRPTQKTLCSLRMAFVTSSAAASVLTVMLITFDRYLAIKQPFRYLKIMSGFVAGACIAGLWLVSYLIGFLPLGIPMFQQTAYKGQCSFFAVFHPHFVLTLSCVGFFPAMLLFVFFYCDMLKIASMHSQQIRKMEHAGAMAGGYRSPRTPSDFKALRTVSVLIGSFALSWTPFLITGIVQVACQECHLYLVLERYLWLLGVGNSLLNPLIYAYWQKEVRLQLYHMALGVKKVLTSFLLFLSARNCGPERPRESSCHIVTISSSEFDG
* = called active by the depositor; nt = no result shown; ! = repeats disagree.

SMILES | MITF primary | TEAD-YAP block | FBW7 act | GPR151 activ | GPR151 confirm | GPR119 counter
CCC[C@@H]1NC(=O)[C@@H]2C[C@H](NCc3cc4ccccc4s3)CN2C1=O | 10 | 1 | 0 | 5.6* | 0 | 13
O=C(Nc1ccc(Br)c(C(=O)c2ccccc2Cl)c1)c1cc(=O)c2ccccc2o1 | 3 | -2 | 0 | 1 | nt | nt
O=S(=O)(c1ccc(Cl)cc1Br)N1CCN(Cc2ccccc2)CC1 | -2 | -6 | 0 | 6.2* | 0 | -9
COc1ccccc1C(=O)N/N=C/c1cccc([N+](=O)[O-])c1 | -4 | -16 | 0 | 1 | nt | nt
COc1cccc(OCCCOc2cccc3ccc(C)nc23)c1 | 10 | 9 | 0 | 5.4* | 0 | -6
Cc1cc(C)c2nc(SCC(=O)Nc3cc(C(N)=O)cc(C(N)=O)c3)cc(C)c2c1 | -12 | -11 | 0 | 0 | nt | nt
O=c1c(CN2CCCC(O)C2)coc2ccccc12 (configuration not stated) | 41 | 6 | 0 | 1 | nt | nt
CC(=O)N=c1nc(-c2ccccc2)n(-c2ccccc2)s1 | -11 | -16 | 0 | 6.9* | -1 | -10
O=C(Nc1cccc(Cl)c1)O/N=C\c1ccncc1 | -1 | -11 | 0 | 5.2* | -1 | 2
COc1ccccc1C1CC(c2ccc(Cl)cc2)Nc2nnnn21 (configuration not stated) | 8 | 1 | 0 | 5.2* | 0 | -11
COc1ccccc1C=NCC(C)N=Cc1ccccc1OC (configuration not stated) | 6 | -8 | 0 | 0 | nt | nt
NC(=O)c1ccccc1Nc1cc(NC(=O)Cc2ccc(F)cc2)ncc1F | 15 | 15 | 0 | -1 | nt | nt
COc1ccc(S(=O)(=O)Nc2ccc(-c3cn4ccsc4n3)cc2)cc1C | 6 | 7 | 0 | 13* | 1 | 9
O=[N+]([O-])c1ccccc1/C=C/CN1CCN(CCOCCO)CC1 | 49 | 5 | 0 | 5.4* | 0 | 5
c1ccc2c(-c3nc(NC4CC4)c4ncn(C5CCCCC5)c4n3)csc2c1 | -3 | -13 | 0 | 7.5* | -1 | -16
O=C(Cn1nnc(-c2c[nH]c3ccccc23)n1)Nc1ccccc1F | -5 | -7 | 0 | 1 | nt | nt
O=S(=O)(NCc1csc(-c2cccnc2)n1)c1ccc(Br)cc1 | 11 | -9 | 0 | 5.6* | 0 | -10
CC(=O)Nc1ccc(NC(=O)COC(=O)c2ccc3c(c2)nc(C)n3-c2ccccc2)cc1 | 0 | 2 | 0 | 11* | 1 | 8
COc1cccc(NC(=O)c2ccc(NC(=O)C(C)(C)C)cc2)c1 | 3 | -46 | 0 | -2 | nt | nt
O=S(=O)(Nc1ccc(S(=O)(=O)N2CCCCCC2)cc1)c1ccc2ccccc2c1 | 6 | 3 | 0 | 2 | nt | nt
CCOC(=O)C1=C(CN2CC(C)CC(C)C2)NC(=O)NC1c1cccc(OC)c1OC (configuration not stated) | 8 | 13 | 0 | 1 | nt | nt
O=C(CNCCCO)Nc1ccccc1N1CCCCCC1 | 22 | -4 | 1 | -1 | nt | nt
CCCC(=O)Nc1nn2c(CC(C)C)nnc2s1 | -2 | -5 | 0 | 7.1* | 1 | 1
CCCCCCSc1nc2sc3c(c2c(=O)n1-c1ccc(OC)cc1)CC(C)(C)OC3 | -6 | 3 | 0 | 9.7* | 1 | 16
COc1cc(C(Nc2cccc(C)n2)c2ccc3ccc(C)nc3c2O)ccc1O (configuration not stated) | -6 | -1 | 0 | 5.2* | 0 | 16
SMILES | MITF primary | TEAD-YAP block | FBW7 act | GPR151 activ | GPR151 confirm | GPR119 counter
COc1ccc(CCNC(=O)c2[nH]c(C)c(C(C)=O)c2C)cc1OC | 2 | -2 | 0 | -1 | nt | nt
CCOc1ccc(C(=O)Nc2cc(Cl)ccc2C)cc1[N+](=O)[O-] | 21 | -4 | 0 | 0 | nt | nt
CCN(CC)c1ccc(C(=O)Nc2sc3c(c2C#N)CCCCC3)cc1 | 8 | -1 | 0 | 5.1* | 0 | 2
Cc1cccc(NC(=O)NCC(c2ccc3c(c2)CCN3C)N2CCN(C)CC2)c1 (configuration not stated) | 8 | -8 | 0 | 5.0* | 0 | 14
COc1ccc(CN2CCN(Cc3cccn3C)CC2)c(OC)c1OC | 46 | 1 | 0 | 0 | nt | nt
O=C1NCCN(Cc2cccc(Oc3ccccc3)c2)C1CC(=O)N1CCSCC1 (configuration not stated) | 2 | 12 | 0 | 0 | nt | nt
O=C(C[n+]1ccccc1)Nc1ccccc1C(=O)O | -6 | 4 | 0 | 7.5* | 1 | -2
CN(C1CC1)S(=O)(=O)c1ccc(C(=O)Nc2ncnc3c2CCC3)cc1 | -11 | -3 | 0 | -1 | nt | nt
O=Cc1cccc(OCc2ccccc2Cl)c1 | 11 | -68 | 1 | -2 | nt | nt
Cc1cc(C)n(CCNS(=O)(=O)c2ccc(Cl)s2)n1 | -6 | 2 | 0 | 1 | nt | nt
Cc1c(Cl)cccc1NC(=O)CSc1ccccc1N | 2 | 8 | 0 | -1 | nt | nt
CN1CCN(Cc2ccc(C#CCCO)cc2)CC1CCO (configuration not stated) | -10 | 0 | 0 | 5.0* | 0 | 0
CC1CN(C(=O)c2ccccc2C(F)(F)F)CC(C)O1 (configuration not stated) | -9 | 3 | 0 | 8.0* | 1 | 2
CCn1c(C)[n+](CC)c2ccc(S(=O)(=O)C(F)F)cc21 | 1 | 6 | 0 | 0 | nt | nt
O=C1c2cccc3cccc(c23)C(=O)N1c1ccc(N2CCOCC2)cc1 | -6 | 5 | 0 | -1 | nt | nt
COc1ccc(-n2nnnc2SCC(=O)c2ccc(Br)cc2)cc1 | 17 | 11 | 0 | -1 | nt | nt
CC(C)COC(=O)Nc1nnc(C(C)C)s1 | -7 | -74 | 0 | 13* | 0 | 7
